# Screens: PubChem BioAssay, several laboratories
# This is a sample that favours compounds with a hit; in the whole collection about 3.3% have one here.
# PLK1 kinase inh: PLK1 (human) kinase inhibition | P53350 | recombinant PLK1 kinase, TR-FRET peptide phosphorylation | AID 619 | inhibition, % at 10 µM | actives 0.53% (n = 97,000);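 active means inhibition of 50% or more in the single-concentration screen; inactive means inhibition below 50%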
# ERb coact inh: blocks coactivator binding to human estrogen receptor beta | TR-FRET ER-beta LBD / SRC1-Cy5 peptide binding; receptor agonist-loaded with 1 µM estradiol | inhibition, % at 25.6 µM | AID 633 | actives 1.3% (n = 86,000);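 active means compounds whose percent inhibition of the receptor-coactivator binding signal exceeds about 50% in the single-dose screen, limit read from the data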
# ERa coact pot: ER-alpha (human) coactivator binding potentiation; TR-FRET ERalpha-LBD/SRC-Cy5 coactivator binding, 2 h; 100 = basal binding, no effect; coactivator binding (% of control), % at 25.6 µM; actives 1.3% (n = 86,000); AID 639; in the data active means activity above about 200%;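 further: binding measured in presence of low estradiol as agonist stimulus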
# Target sequence (P03372 whole entry, looked up, the tested form may be a part): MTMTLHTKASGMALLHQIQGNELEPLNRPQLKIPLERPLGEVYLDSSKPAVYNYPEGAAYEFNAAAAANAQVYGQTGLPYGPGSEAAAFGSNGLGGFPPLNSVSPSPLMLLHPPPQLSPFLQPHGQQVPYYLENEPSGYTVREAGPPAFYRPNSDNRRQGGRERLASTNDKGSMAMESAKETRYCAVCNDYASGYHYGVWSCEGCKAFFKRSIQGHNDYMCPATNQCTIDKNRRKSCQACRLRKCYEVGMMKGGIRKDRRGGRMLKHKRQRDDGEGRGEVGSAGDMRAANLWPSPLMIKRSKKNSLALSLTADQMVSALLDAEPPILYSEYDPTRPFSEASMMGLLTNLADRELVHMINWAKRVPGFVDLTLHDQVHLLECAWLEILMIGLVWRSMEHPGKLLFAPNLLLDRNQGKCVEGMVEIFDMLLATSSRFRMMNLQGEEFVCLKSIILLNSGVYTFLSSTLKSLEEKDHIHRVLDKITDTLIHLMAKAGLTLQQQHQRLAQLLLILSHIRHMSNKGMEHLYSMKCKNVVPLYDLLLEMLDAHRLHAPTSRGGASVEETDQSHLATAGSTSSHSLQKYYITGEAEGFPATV
# Smad3 inh: Smad3 (human) transcription factor binding inhibition; P84022; TR-FRET Smad3/Dy647-FoxH1 peptide binding, europium anti-His; inhibition, % at 25 µM; actives 0.29% (n = 88,000); AID 630;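 active means compounds that reduce the energy-transfer binding signal between the protein and its labelled peptide by more than half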
# Plk1 PBD FP: inhibitors of human Plk1 polo box domain binding | P53350 | Plk1 PBD phosphopeptide binding, fluorescence polarization | actives 0.13% (n = 97,000) | inhibition, %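 (tested at about 20 µM)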 | AID 693; in the data active means inhibition above about 34%, passing the limit was not always enough
# ERa coact inh: blocks coactivator binding to human estrogen receptor alpha; inhibition, % at 25.6 µM; actives 1.7% (n = 86,000); P03372; TR-FRET ER-alpha LBD / SRC-1 peptide, estradiol-bound; in the data active means inhibition above about 50%
# PLK1 confirm: PLK1 (human) kinase inhibition, confirmed; inhibition, % at 10 µM; actives 20% (n = 210); AID 744; shares compounds with PLK1 kinase inh; recombinant PLK1 kinase, TR-FRET peptide phosphorylation;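 active means inhibition at or above 50% in each of two repeat confirmation tests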
# Plk1 interf: interferes with the Plk1 assay readout, not true inhibition; Plk1 TR-FRET assay interference, compound added post-reaction; inhibition (interference), % at 10 µM; shares compounds with PLK1 kinase inh; AID 756; 210 tested, under 10 active;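 active means both duplicate runs show 50% or greater inhibition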
# PBD redox DR: generates H2O2 by redox cycling, flagging false Plk1 PBD hits. shares compounds with Plk1 PBD FP. 120 tested, under 10 active. EC50, µM. redox cycling H2O2 generation, DTT, counter-screen; call rule not given here
# A number is an active result; . = inactive; / = no result shown.
SMILES,PLK1 kinase inh,ERb coact inh,ERa coact pot,Smad3 inh,Plk1 PBD FP,ERa coact inh,PLK1 confirm,Plk1 interf,others
COc1cc(-c2nnc(SCc3cc(=O)oc4cc(O)c(O)cc34)o2)cc(OC)c1OC,76.5,/,/,/,.,/,.,.,
O=C(C[C@@H](c1ccccc1)N1CCCCC1)c1ccccc1,/,/,/,.,/,/,/,/,
Cc1cccc2[nH]c3c(N4CCN(C(=O)c5ccco5)CC4)ncnc3c12,.,/,/,/,51.3,/,/,/,PBD redox DR=.
CCCCSc1nc2c(cc1C#N)CCC2,.,.,.,.,.,.,/,/,
C(=N\Nc1nnc2c(n1)[nH]c1ccccc12)/c1cccnc1,/,/,/,.,/,/,/,/,
COCCCNC(=O)c1ccc(CS(=O)(=O)c2ccc(Br)cc2)o1,74.9,.,.,.,.,.,.,.,
Cc1ccc(NC(=O)C2CC=CCC2C(=O)N2CCCCC2)cc1 (stereo not given),.,.,.,.,42.5,.,/,/,PBD redox DR=.
CCOC(=O)Cc1csc(NC(=O)CSc2nnc(-c3ccc(F)cc3)o2)n1,.,.,.,.,40.4,.,/,/,PBD redox DR=.
O=C(CN1C(=O)COc2ccccc21)NCc1ccc(C(=O)O)cc1,.,.,.,.,50.5,.,/,/,PBD redox DR=.
COc1cc(C2C(C(=O)OC(C)C)=C(C)Nc3ncnn32)cc(OC)c1OC (stereo not given),81.2,.,.,.,.,.,.,.,
COc1ccc(-n2c(CNC(=O)c3cc(OC)c(OC)c(OC)c3)n[nH]c2=S)cc1,.,/,/,/,.,/,/,/,
O=C(CSc1nc2ccccc2o1)c1ccc2c(c1)OCCO2,.,.,.,.,.,.,/,/,
COc1ccc(C2C(C(C)=O)=C(C)Nc3ncnn32)cc1OC (stereo not given),.,.,.,.,.,.,/,/,
O=C(Nc1cccnc1)c1cnn2cccnc12,76.2,.,.,.,.,.,62.5,.,
COc1ccc(S(=O)(=O)N(C)CC(=O)Nc2ccccc2C(F)(F)F)cc1,.,.,.,.,35.2,.,/,/,PBD redox DR=.
CCN1C(=O)/C(=C/c2nc3ccccc3c(=O)n2-c2ccccc2)c2ccccc21,.,/,/,/,56.7,/,/,/,PBD redox DR=.
C/C(N)=C(/C#N)C(=O)CSc1nnc(SCc2ccc(Cl)cc2)s1,.,.,.,.,.,.,/,/,
c1ccc2c(-c3ccncc3)c[nH]c2c1,78.0,.,.,.,.,.,70.6,.,
Nc1[nH]ncc1C(=O)Nc1cccc(C(F)(F)F)c1,77.5,.,.,.,.,.,74.9,.,
Cc1ccc(N2CCN(c3cc(C)nc4c5c(C)cc(C)nc5nn34)CC2)cc1,/,.,.,.,/,.,/,/,
CC(=O)N1CCN(c2ccccc2NC(=O)c2cc(Br)ccc2Cl)CC1,.,.,.,.,.,.,/,/,
Cc1cc(N)ccc1N1CCCC1,80.0,/,/,/,.,/,.,.,
CC(C)c1ccccc1S(=O)c1ccccc1C(C)(C)O (stereo not given),/,/,/,.,/,/,/,/,
c1ccc(COc2ccc(Nc3ncnc4nc[nH]c34)cc2)cc1,71.6,.,.,.,.,.,.,.,
COc1ccc2nc(NC(=O)c3cccc(OCc4c(C)noc4C)c3)sc2c1,/,.,.,.,/,.,/,/,
SMILES,PLK1 kinase inh,ERb coact inh,ERa coact pot,Smad3 inh,Plk1 PBD FP,ERa coact inh,PLK1 confirm,Plk1 interf,others
Cc1sc2nc3n(c(=O)c2c1C)Cc1ccccc1-3,/,.,.,.,/,.,/,/,
Fc1cccc(CSc2ncnc3c2ncn3[C@H]2CCCS2)c1,/,/,/,.,/,/,/,/,
CCOc1ccc(C2c3c(oc4ccccc4c3=O)C(=O)N2CCCN2CCOCC2)cc1OCC (stereo not given),74.0,.,.,.,.,.,.,.,
CCC(Sc1nc2c(cnn2-c2ccccc2)c(=O)[nH]1)C(=O)OC (stereo not given),.,.,.,.,.,.,/,/,
CCn1c(SCC(=O)N2CCOCC2)nc(O)cc1=O,71.4,.,.,.,.,.,.,.,
CCc1cc(=O)oc2cc(OCC(=O)N(CC)CC)c(Cl)cc12,71.7,.,.,.,.,.,.,.,
Cc1ccc(-c2nc(CS(=O)CC(=O)NCCCN3CC(C)CC(C)C3)c(C)o2)cc1 (stereo not given),75.7,.,.,.,.,.,.,.,
O=C(Nc1ncc2c(n1)-c1ccccc1CC2)c1ccc(Cl)cc1,122.6,/,/,/,.,/,.,.,
O=C(Nc1ccccn1)C1CCN(S(=O)(=O)c2cccc3nonc23)CC1,.,.,.,.,36.2,.,/,/,PBD redox DR=.
COC(=O)c1ccccc1NC(=O)CSc1nc(N)cc(N)n1,71.2,.,.,.,.,.,.,.,
Cc1ccccc1N1CCN(c2ncnc3scc(-c4cccs4)c23)CC1,.,.,.,.,.,.,/,/,
CN(C)CCCN1CCC2(CCC(C(C)(C)C)CC2)CC1,/,/,/,.,/,/,/,/,
OC(CN1C2=NCCCN2c2ccccc21)c1ccc(Cl)cc1 (stereo not given),80.2,.,.,.,.,.,.,.,
Cc1sccc1C1C(C#N)=C(N)SC(N)=C1C#N,.,.,.,.,.,.,/,/,
O=C(COc1ccccc1C(=O)N/N=C\c1ccc(O)c(O)c1)N/N=C/c1ccc(O)c(O)c1,85.5,/,/,/,.,/,71.7,68.8,
COc1ccccc1-c1noc(-c2cccnc2)n1,.,.,.,.,.,.,/,/,
O=c1[nH]cnc2cc(-c3ccccc3)sc12,79.6,/,/,/,.,/,72.6,.,
COC(=O)C1C2C=CC3(CN(c4cccc(Cl)c4)C(=O)C13)O2 (stereo not given),74.1,.,.,.,.,.,.,.,
O=C(O)[C@H]1Cc2c([nH]c3ccccc23)[C@@H](CCCCO)N1,/,/,/,.,/,/,/,/,
CC(C)(C)OC(=O)N1CCC(C(N)=O)CC1,/,.,.,.,/,.,/,/,
CCSCCOC(=O)C1=C(C)NC(=O)NC1c1ccc2c(c1)OCO2 (stereo not given),.,/,/,/,.,/,/,/,
CCC(=O)N1CCN(c2ccc(NC(=O)c3ccc4c(c3)OCO4)cc2)CC1,.,.,.,.,44.3,.,/,/,PBD redox DR=.
Cc1cccc(Nc2ncnc3nc[nH]c23)c1,76.1,/,/,/,.,/,80.7,.,
NC[C@H]1O[C@H](n2cnc3c(=O)[nH]c(N)nc32)[C@@H](O)[C@@H]1O,/,/,/,.,/,/,/,/,
c1csc(-c2nn3c(C4COc5ccccc5O4)nnc3s2)c1 (stereo not given),.,.,.,.,.,.,/,/,
O=C(C1CCCN(S(=O)(=O)c2ccccc2)C1)N1CCCc2ccccc21 (stereo not given),.,.,.,.,.,.,/,/,
